# Results as given in PubChem BioAssay (NCATS).
# Records with an inconclusive call do not appear. Calls of active or inactive are those of the source. The call rests on the fitted dose curve. Positions of bridges follow the written chain, without caps; N, C: chain ends. Non-standard residues stand in square brackets, D forms with d. Residues, ends and D or L forms follow the SMILES beside them. ξ: configuration not given here. *: point of attachment. Octanoyl(6-Me) = CCC(C)CCCCC(=O)*; ξThr(3R) = C[C@@H](O)C(N)C(=O)O; dDab = NCC[C@@H](N)C(=O)O; Dab = NCC[C@H](N)C(=O)O
# How the values were obtained:
# [1] = qHTS drug screen for cell cycle checkpoint inhibitors in PARPi-resistant BRCA-mutant ovarian cancer cell lines. (AID 1963452); conditions: PEO1/OlaR viability, CellTiter-Glo luminescence, 96 h; for Z-AUC: stronger effect = lower value
# Outline: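 PEO1, PEO4 and PEO1/OlaR ovarian cancer cells, 600 per well, exposed 96 h at 37C to a dilution series. Viability read by CellTiter-Glo luminescence, normalized to DMSO and empty wells; activity summarized as Z-AUC.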
# [2] = qHTS for identification of novel therapeutic agents for treatment of microphthalmiaassociated transcription factor (MiT) renal cell carcinoma (RCC) (AID 1963991); conditions: CellTiter-Glo, 48 h; for z-score: stronger effect = lower value
# Outline: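 Curves over 11 concentrations were fitted to CellTiter-Glo luminescence, scaled between empty wells (0%) and DMSO (100%) viability. Cells were UOK109, UOK124 and UOK145 TFE3-fusion RCC lines at 500/well, exposed 48 hours at 37 C.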
# [3] = measured here: PEO1 parental Z-AUC
# [4] = TFE3-RCC UOK109 viability, measured here: UOK109 Z-AUC
# [5] = TFE3-RCC viability, measured here: UOK124 Z-AUC
# [6] = TFE3-RCC viability, measured here: UOK145 Z-AUC
# Potency means the concentration at half of the fitted maximal effect.
Structure (SMILES),Z-AUC [1],"Z-AUC [1, 3]",Z-AUC ([1]; measured here: PEO4 Z-AUC),"z-score [2, 4]","z-score [2, 5]","z-score [2, 6]",Potency [1],"Potency ([2]; TFE3-RCC UOK109 viability, active = Z-AUC below -0.8 in all three lines)"
COC(=O)[C@H](CCCN=C(N)N)NS(=O)(=O)c1ccc(C)cc1,1.53 (inactive),1.46,1,0.843,0.187,0.701,–,–
C=C[C@@H]1CN2CCC1C[C@H]2[C@H](O)c1ccnc2ccc(OC)cc12 (some centres not stated),-0.116 (inactive),0.594,0.97,0.232,0.335,0.288,–,–
C[C@H](CCC(=O)O)[C@H]1CCC2C3C[C@H](O)[C@@H]4C[C@H](O)CC[C@]4(C)C3CC[C@@]21C (some centres not stated),0.00585 (inactive),0.454,0.29,0.156,0.446,0.00817,–,–
CC(Oc1ccc(O)cc1)(P(=O)(O)O)P(=O)(O)O,0.474 (inactive),0.34,0.383,0.171,0.237,0.233,–,–
CCC(C)CCCCC(=O)N[C@@H](CCN)C(=O)NC(C(=O)N[C@H](CCN)C(=O)N[C@@H]1CCNC(=O)C([C@@H](C)O)NC(=O)[C@@H](CCN)NC(=O)[C@@H](CCN)NC(=O)[C@@H](CC(C)C)NC(=O)[C@H](Cc2ccccc2)NC(=O)[C@H](CCN)NC1=O)[C@@H](C)O (stereo partly drawn) ({Octanoyl(6-Me)}-[Dab][ξThr(3R)][dDab][dDab][Dab]F[dL][dDab][dDab][ξThr(3R)]; lactam 4-C),1.19 (inactive),0.672,0.762,0.782,0.881,0.703,–,–
CC(C)C[C@H](NC(=O)[C@@H](NC(=O)c1cccc(-c2ccccc2)n1)[C@@H](C)O)B(O)O,–,-2.93,-3.51,-1.47,-3.68,-3.39,0.0601 µM (active),0.469 µM (active)
